The record followed here is PubChem BioAssay (EPA / NIEHS).

In general, AC50 refers to the concentration giving half of the maximal activity seen.

Results filed as inconclusive are left out. The source made the active and inactive calls. Rule for the calls, unless noted: active = hit-call score of the fitted dose curve at least 0.9, where 1 is the maximum; inactive = score below 0.9.

Assay [1] is described as follows: IUF_NPC2-5_viability_120hr: Viability Assessment at 120 hours in the Leibniz Research Institute for Environmental Medicine (IUF) Neural Progenitor Cell Migration and Differentiation Assay (NPC2-5) (AID 2284312). Put shortly: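 Human fetal neural progenitor spheres (0.3 mm) plated on poly-D-lysine/laminin in N2 differentiation medium, exposed 120 h with half-medium refresh at day 3. Viability by alamar blue resazurin fluorescence; 7 concentrations, DMSO max 0.1%.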

Assay [2] is described as follows: CCTE_Deisenroth_5AR_NBTE_donor: CCTE's 5alpha-reductase NanoBRET Target Engagement Assay […], Deisenroth Lab (AID 2284319). Particulars: actives raise or lower the signal. The procedure, abridged: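 HEK293T cells were reverse transfected with an SRD5A2-NanoLuc vector for 20 h, exposed to test chemical (8 points, 10 nM - 29.9 uM) for 3 h, then testosterone tracer for 2 h more. Donor luminescence (460 nm) was read; bidirectional fit versus DMSO.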

Assay [3] is described as follows: CCTE_Deisenroth_5AR_NBTE_acceptor: CCTE's 5alpha-reductase NanoBRET Target Engagement Assay - Autofluorescence Screen, Deisenroth Lab (AID 2284321).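 Note: compound fluorescence in the acceptor channel under 460 nm excitation flags autofluorescence artifacts.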 Particulars: actives raise or lower the signal. Put shortly:
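Chemicals diluted to a nominal 100 uM in DMSO were scanned at 460 nm excitation. Samples were read in three independent runs (n=3). Gain or loss of acceptor signal was fitted relative to DMSO.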

For the next assay, the system named is SRD5A2 (gene 6716). Nature of the assay: CCTE_Deisenroth_5AR_NBTE_ratio: CCTE's 5alpha-reductase NanoBRET Target Engagement Assay - Ratio, Deisenroth Lab (AID 2284322). Particulars: actives raise or lower the signal. The procedure, abridged:
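Reverse-transfect HEK293T with pNLF1-C-SRD5A2, express 20 h. Pre-incubate cells with chemical 3 h (8-point series, 10 nM - 29.9 uM, duplicate). Add testosterone tracer, 2 h more. Add substrate/inhibitor, read donor and acceptor emission.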
(BRET reads energy transfer from a luciferase to a nearby fluorophore.)

Another assay deals with IYD (gene 389434). Put plainly: CCTE_GLTED_hIYD: CCTE's human Iodotyrosine Deiodinase (xIYD) Inhibition Assay, Great Lakes Toxicology and Ecology Division (GLTED) Lab (AID 2284317; active = hit-call score of the fitted dose curve at least 0.9, where 1 is the maximum;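 note: cell-free human IYD enzyme made in baculovirus insect cells; iodide freed from monoiodotyrosine measured by cerium arsenite color change at 420 nm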). Put shortly: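 Human IYD expressed in a baculovirus-insect cell system was incubated 3 h with monoiodotyrosine and test chemical. Released iodide, separated on Dowex columns, was quantified by the Sandell-Kolthoff reaction at 420 nm; plates were normalized to MNT and DMSO/NaOH controls.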

Assay [4] is described as follows: VALA_TUBIPS_Agonist_TubuleLength: VALA Sciences human iPS-derived Endothelial Tubule Formation (TUBIPS) Agonism Assay (AID 2284311; active = hit-call score of the fitted dose curve at least 0.9, where 1 is the maximum). On the procedure:
VALA_TUBIPS_Agonist is a cell-based, multiplexed assay that uses human iPS-derived endothelial cells (iPSC). Measurements were taken 72 hours after chemical dosing in a 96-well plate.VALA_TUBIPS_Agonist_TubuleLength is the one of two assay components measured from the VALA_TUBIPS_Agonist assay. It is designed to make measurements of tubulogenesis, a form of morphology reporter, as detected with fluorescence intensity signals by HCS Fluorescent Imaging technology. This VALA_TUBIPS1 assay was designed to detect chemical activation of tubulogenesis, i.e. agonism.Data from the assay component VALA_TUBIPS_Agonist_TubuleLength was analyzed at the endpoint, VALA_TUBIPS_Agonist_TubuleLength, in the positive analysis fitting direction relative to DMSO as the negative control and baseline of activity. Using a type of morphology reporter, gain-of-signal activity can be used to understand developmental effects. To generalize the intended target to other relatable targets, this assay endpoint is annotated to the neurodevelopment intended target family, where the subfamily is tubulogenesis.
(§1) This HUVEC-HDF assay was designed to detect chemical suppression of tubulogenesis, i.e. antagonism. […]

A short description of assay [5]: VALA_TUBIPS_Antagonist_TubuleLength: VALA Sciences human iPS-derived Endothelial Tubule Formation (TUBIPS) Antagonist Assay (AID 2284313; active = hit-call score of the fitted dose curve at least 0.9, where 1 is the maximum). As to the method: VALA_TUBIPS_Agonist is a cell-based, multiplexed assay that uses human iPS-derived endothelial cells (iPSC). Measurements were taken 72 hours after chemical dosing in a 96-well plate.VALA_TUBIPS_Antagonist_TubuleLength is the one of two assay components measured from the VALA_TUBIPS_Antagonist assay. It is designed to make measurements of tubulogenesis, a form of morphology reporter, as detected with fluorescence intensity signals by HCS Fluorescent Imaging technology. This VALA_TUBIPS_Antagonist assay was designed to detect chemical suppression of tubulogenesis, i.e. antagonism.Data from the assay component VALA_TUBIPS_Antagonist_TubuleLength was analyzed at the endpoint, VALA_TUBIPS_Antagonist_TubuleLength, in the positive analysis fitting direction relative to DMSO as the negative control and baseline of activity. Using a type of morphology reporter, loss-of-signal activity can be used to understand developmental effects. To generalize the intended target to other relatable targets, this assay endpoint is annotated to the neurodevelopment intended target family, where the subfamily is tubulogenesis.
as §1

Assay [6] can be described thus: VALA_MIGHUV2_Bcatenin: VALA Sciences human Umbilical Vein Endothelial Cell Migration (MIGHUV) Assay, Nuclear Translocation of beta-Catenin after Recovery (AID 2284315; active = hit-call score of the fitted dose curve at least 0.9, where 1 is the maximum). On the procedure: VALA_MIGHUV2_BCatenin is a cell-based, multiplexed assay that uses umbilical vein-derived endothelial cells (HUVEC). Measurements were taken 24 hours after chemical dosing in a 96-well plate.VALA_MIGHUV2_Bcatenin is the one of two assay components measured from the VALA_MIGHUV2 assay. It is designed to make measurements of nuclear translocation of CTNB, a form of morphology reporter, as detected with fluorescence intensity signals by HCS Fluorescent Imaging technology.Data from the assay component VALA_MIGHUV2_BCatenin was analyzed at the endpoint, VALA_MIGHUV2_BCatenin, in the positive analysis fitting direction relative to DMSO as the negative control and baseline of activity. Using a type of morphology reporter, gain-of-signal activity can be used to understand developmental effects. To generalize the intended target to other relatable targets, this assay endpoint is annotated to the neurodevelopment intended target family, where the subfamily is migration.
Cells were seeded on 384-well microplates (day-0) at a density of 9000 cells per well for detection of wound area recovery or 4000 cells per well for detection of beta-catenin (CTNB) immunoreactivity and incubated in Endothelial Cell Growth Medium (CAI, San Diego; catalog 211-500). After 24 hours of culture, the HUVEC plates were scratched using a custom scratch head with the Bravo liquid handling system. […]

Assay [7] is described as follows: VALA_TUBHUV_Agonist_CellCount: Viability Assessment in the VALA Sciences human Umbilical Vein Endothelial Tubule Formation (TUBHUV) Agonism Assay (AID 2284309; active = hit-call score of the fitted dose curve at least 0.9, where 1 is the maximum). Put shortly:
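HUVEC co-cultured 1:3 with HDF for 3 days in 10 ng/ml VEGF, then compounds added in VEGF medium for a further 3 days (72 h). Nuclear-stain/CD31 imaging cell count. Positive-direction fit versus 0.1% DMSO vehicle.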

Assay [8] is described as follows: VALA_MIGHUV2_WoundArea: VALA Sciences human Umbilical Vein Endothelial Cell Migration (MIGHUV) Assay, Area of Scratch Wound after Recovery (AID 2284316; active = hit-call score of the fitted dose curve at least 0.9, where 1 is the maximum). Put shortly:
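HUVEC seeded at 9000 cells/well, scratched after 24 h; test chemical added within 30 min, 6-point concentration response in triplicate (0.1% DMSO vehicle). After 24 h wound recovery, cells fixed and Hoechst-stained nuclei in wound area imaged; Cytochalasin D reference control.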

For the compound `CCOc1cc(Oc2ccc(C(F)(F)F)cc2Cl)ccc1[N+](=O)[O-]`, in [1], the outcome was inactive.

On to `Cc1ccc(-c2c(Cl)nc(C#N)n2S(=O)(=O)N(C)C)cc1`, for which the AC50 in assay [1] is 11.7 µM (active).

Regarding `CN(C)C(=S)SSC(=S)N(C)C`, the AC50 in assay [1] is 29.1 µM (active).

`COP(N)(=O)SC` (stereo not given): in assay [1], the call was inactive.

In the case of `N#CC(CCc1ccc(Cl)cc1)(Cn1cncn1)c1ccccc1` (stereo not given), the compound was called inactive (in [2]; in assay [3]; in the assay on SRD5A2 (gene 6716)).

Regarding `CNC(=O)ON=CC(C)(C)SC`, the compound was classed as inactive in [1].

In the case of `C=CC1(C)OC(=O)N(c2cc(Cl)cc(Cl)c2)C1=O` (stereo not given), in [1], the outcome was inactive.

Regarding `Oc1ccccc1-c1ccccc1`, the call (in the assay on IYD (gene 389434); in assay [2]; in [3]) was inactive. The AC50 with SRD5A2 (gene 6716) was 31.5 µM (active).

Turning to `CCCCOC(=O)c1ccccc1C(=O)OCCCC`, the outcome (in [1]; in the assay with IYD (gene 389434)) was inactive.

Turning to `OC(c1ccc(Cl)cc1)(c1cncnc1)c1ccccc1Cl` (stereo not given), the result in the assay on IYD (gene 389434) was inactive.

Regarding `N#Cc1nn(-c2c(Cl)cc(C(F)(F)F)cc2Cl)c(N)c1S(=O)C(F)(F)F` (stereo not given), the compound was called inactive in [4], in [1], in assay [5] and in assay [6].

In the case of `N#Cc1cc(Br)c(O)c(Br)c1`, the result in the assay with IYD (gene 389434) was inactive.

For `CC1COC(Cn2cncn2)(c2ccc(Oc3ccc(Cl)cc3)cc2Cl)O1` (stereo not given), the outcome in the assay on IYD (gene 389434) was inactive.

`CO/C=C(/C(=O)OC)c1ccccc1Oc1cc(Oc2ccccc2C#N)ncn1`: the compound was classed as inactive in [1].

Take `COc1ccc(C(c2ccc(OC)cc2)C(Cl)(Cl)Cl)cc1`: the call (in assay [2]; in [3]; in the assay with SRD5A2 (gene 6716)) was inactive.

For the compound `CC(C)(C)c1ccc(CSc2cnn(C(C)(C)C)c(=O)c2Cl)cc1`, the AC50 was 20.3 µM (active) in [7] and 7.5 µM (active) in assay [8]. The compound was called inactive in assay [1] and in [5].

In the case of `CCCCNC(=O)OCC#CI`, the AC50 (in assay [2]; in assay [3]; in the assay with SRD5A2 (gene 6716)) was 50 µM (active) throughout.

With `COP(=S)(OC)Oc1nc(Cl)c(Cl)cc1Cl`, the compound was called inactive in assay [1].

Consider `CCCCC(CC)COC(=O)c1ccccc1C(=O)OCC(CC)CCCC` (stereo not given), for which the compound was called inactive in assay [1].

For the compound `CCOC(=O)CC(SP(=S)(OC)OC)C(=O)OCC` (stereo not given), the outcome in assay [1] was inactive.

For `COC(=O)N(OC)c1ccccc1COc1ccn(-c2ccc(Cl)cc2)n1`, the AC50 was 1.55 µM (active) in assay [1] and 34.1 µM (active) in the assay on SRD5A2 (gene 6716). For the same compound, the compound was classed as inactive in assay [2] and in [3].
